Measurements: PubChem BioAssay AID1347426 (Functional Genomics Laboratory (NCATS/FGL), 2020)
Out of some 31,000 sequences screened, about 1,400 (4.5%) were called active. The sample as a whole holds a higher share of actives than the screen did. A number with no mark means an inactive call.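 How the source made its calls: active means median seed-adjusted z-score above 1 or below -1; inactive means the rest.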

Assay: Novel Modifiers of Survival Motor Neuron (SMN) Protein: Gene Identification via Genome-wide siRNA Screen;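 further: luminescence tracks full-length SMN protein made from the SMN2 reporter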
Details: HEK293T SMN2-luciferase reporter, siRNA knockdown, 72 h; actives lie on both sides
Procedure, shortened: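 Each of three siRNAs per gene is reverse-transfected (1 pmol) into reporter HEK293T cells whose luciferase output tracks SMN protein level. After 72 h culture, ONE-Glo luminescence is control-normalized, log10-transformed and MAD-standardized; Common Seed Analysis deprioritizes seed-driven hits.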

Sequence	median seed-adjusted z-score
GGCUGGACAGUAAUUCAGATT against ANGPTL4	1.37 (active)
UGAAGAUGAUUGUCCUUAUTT against VAMP8	-0.184
GGUCGAGUUCUACUACAAATT against IPO11	-0.245
CAGUCCCUAUUUCAAAAUATT against PDE6G	0.0109
CCAAAUACAUCGCAUUAGATT against GTPBP4	1.01 (active)
GGGCAGUUCUUGCAACCAUTT against ALDH1A2	0.564
CAAGUUCUCUUAUCCACCATT against PPP1R15A	0.539
GGAGUAUAUUGAGUAUGGATT against CNOT1	1.2 (active)
GCCUAGACCUCUUCGCUUUTT against PASK	0
AGAGACCCAUGGGAACAAATT against SIGMAR1	-1.4 (active)
CAGUGGAUCUAUAUGAACATT against KIT	-0.686
AAACAAUGGUUUGUGCAAATT against UCRC	-0.93
GGACUCUACUGCUAAAGUATT against TBC1D8B	-0.985
CUUCAUAUCUCUUUACGUATT against PIGW	-0.242
ACAUGUGGGUGACGGUUUUTT against SRM	0
CCAUCUUCACUGACGAGCATT against GSC	0.17
GGAUAUGGUUAAUAGGAGATT against SMC6	0.227
GGAAGGCUUUUAGCAAUGATT against ZNF570	0.662
GGAGCUCUGUUGUGGAGAATT against FCGRT	-0.00396
CCUCAGAUCUACCCACAGATT against CSF2RB	-0.454
GACUGAUCCCUCUACUUCATT against SNTG1	0.167
GAGAAGAAGUUCUUAAGGATT against ALKBH8	-0.487
GCCUCUUUCUGUCAGCAUUTT against SPAG4	-0.219
GGACCUCAAAGUUGUCUAUTT against AP1S1	-1.04 (active)
GCAGCUGUAUAAGUUACUATT against NFKB1	0.31
CCAUCACCUUCAAUCCGCUTT against PEMT	0.0218
CCUUCACACGUACCACAAATT against TEKT2	-0.349

Sequence	median seed-adjusted z-score
GCAUUAGGUUCACUAAAUATT against GPR160	-0.278
GCUCAACUCUCAUUCGGCATT against ZNF550	0.131
CAGUGUAUCUUCAUAAGAUTT against TAF1L	0.289
GGCCCAAGCUUCAACAGCATT against DNASE2	-1.23 (active)
GCAGAGACCUACAAAAAGATT against RCN3	-2.44 (active)
GGUUUUUCAAGUACGAAAATT against RPS6KB1	1.4 (active)
GGACUGAGCUUCUCAAUGUTT against FOLR1	-1.31 (active)
AUAGUUGACUAUUCUGAAATT against CCL18	0.169
GCCUGAAACUGGAGCCUCATT against SLC3A2	-0.0428
AGUGCAUGGUUGCAGCUGATT against RNF144A	-0.185
GGAAGUACAUGAACGCAGUTT against EFTUD1	-1.39 (active)
CCUUCAAGCUGCAGACUAATT against THBS4	-0.28
GGCAAGUAGAUAGUACAUUTT against ZNF507	-0.262
GGCUAUCAUCUACACCCGATT against UGCG	0.492
CCUUCCCUCUACACCAUCATT against COPZ2	-1.23 (active)
UCACUGUCCCAGACACCAATT against EPO	0.148
CAAUGAAGAUAUGUUUAGATT against WBP5	0.452
CGAUGGGUCUGUGCACAAATT against TGM2	0.413
CUAAGAGACUAAAUGCAAATT against SUCLG2	-0.619
GGCUGUAACGUGAACAUCATT against DAPK1	0.27
CCACGUCACCAGUACUAUATT against UBA1	1.34 (active)
AGAGGUACGUCUACAGUAUTT against F2R	-0.392
GCGAAUCCAGGAUCAAGAATT against TRIP4	-0.0385
GGCUUAAACUUAGAGUCAATT against MYLIP	0.652
CCCAUUUCGGACUCCAAAATT against IRX3	-0.285
GGAUCGAGGAAAUAACAAUTT against DDX42	-2.13 (active)
GAGGCAGUCUUAGAGGAAATT against SPATA21	-1.03 (active)
